About 79,000 compounds went through this panel and 15% of them were active in at least one assay; those are over-represented in the sample as a whole. The source made the active and inactive calls. Rule as the data show it: active = growth inhibition above about 70%; inactive = the rest.
Tests used:
[1] = NCI Yeast Anticancer Drug Screen. Data for the rad52 strain (AID 147);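 also: 0% = growth of vehicle-treated control cultures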; settings: S. cerevisiae rad52 mutant growth inhibition, active compounds read high
How it was run: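 Growth of repair-deficient yeast cells was compared between compound-treated and vehicle-treated cultures to give percent inhibition.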

[2] = NCI Yeast Anticancer Drug Screen. Data for the wt1 strain (AID 149);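 also: 0% = growth of vehicle-treated wt1 cultures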; settings: S. cerevisiae wt1 strain (SPY 50644) growth inhibition, active compounds read high
How it was run: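 Measured: growth of wt1 yeast under compound versus vehicle treatment, reported as inhibition.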

[3] = NCI Yeast Anticancer Drug Screen. Data for the rad50EPP+ strain (AID 151);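 also: 0% = growth of vehicle-treated control cultures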; settings: S. cerevisiae rad50 mutant strain, active compounds read high
How it was run: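 Measured: growth inhibition of rad50EPP+ yeast. Reference: vehicle-treated controls. Screen uses strains with defined genetic alterations in DNA damage repair or cell cycle control.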

[4] = NCI Yeast Anticancer Drug Screen. Data for the mgt1 strain (AID 153); settings: S. cerevisiae mgt1 mutant growth inhibition, active compounds read high
How it was run: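 Compounds were applied to mgt1 mutant yeast, and growth was then compared against vehicle-treated control cultures to give percent inhibition.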

[5] = NCI Yeast Anticancer Drug Screen. Data for the rad50 strain (AID 155);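 also: 0% = growth of vehicle-only cultures of the same strain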; settings: S. cerevisiae rad50 strain growth inhibition, active compounds read high
How it was run: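 Growth of the mutant yeast was measured after compound exposure and referenced to vehicle-treated cultures.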

[6] = NCI Yeast Anticancer Drug Screen. Data for the mec2-1 strain (AID 157); settings: S. cerevisiae mec2-1 strain, active compounds read high
How it was run: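 Compounds were applied to mec2-1 yeast cells. Their growth was then compared with that of vehicle-treated cultures to give growth inhibition.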

[7] = NCI Yeast Anticancer Drug Screen. Data for the rad14 strain (AID 159);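 also: 0% = growth of vehicle-treated control cultures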; settings: S. cerevisiae rad14 strain growth inhibition, active compounds read high
How it was run: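 Here, inhibition of yeast growth was measured after compound exposure, using a strain with a genetic defect in DNA damage repair and vehicle-treated cultures as the reference.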

[8] = NCI Yeast Anticancer Drug Screen. Data for the sgs1 mgt1 strain (AID 161);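 also: 0% = growth of cultures given vehicle only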; settings: S. cerevisiae sgs1 mgt1 strain, active compounds read high
How it was run: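 Growth of a repair-deficient yeast mutant was monitored after compound treatment and expressed as inhibition relative to vehicle-treated cultures.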

[9] = NCI Yeast Anticancer Drug Screen. Data for the CLN2oe strain (AID 163);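 also: 0% = growth of vehicle-only control cultures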; settings: S. cerevisiae CLN2oe strain, active compounds read high
How it was run: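 Cells of an engineered yeast line with disturbed cell-cycle regulation are treated with compound. Inhibition of growth is then calculated relative to the vehicle-treated reference.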

[10] = NCI Yeast Anticancer Drug Screen. Data for the cln2 rad14 strain (AID 165);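 also: 0% = growth equal to vehicle treated cultures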; settings: S. cerevisiae cln2 rad14 strain, active compounds read high
How it was run: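 Strain: cln2 rad14 yeast, altered in cell cycle control and DNA damage repair. Read-out: growth inhibition vs vehicle.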

[11] = NCI Yeast Anticancer Drug Screen. Data for the bub3 strain (AID 167); settings: S. cerevisiae bub3 mutant strain, active compounds read high
How it was run: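 Whole-cell yeast assay. The mutant strain was incubated with compounds, and growth inhibition was determined by comparison with vehicle-treated cells.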

[12] = NCI Yeast Anticancer Drug Screen. Data for the wt2 strain (AID 169);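 also: 0% = growth of vehicle-treated yeast cultures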; settings: S. cerevisiae wt2 strain growth inhibition, active compounds read high
How it was run: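 Growth of compound-treated yeast is measured and expressed as inhibition relative to vehicle-only controls.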

[13] = NCI Yeast Anticancer Drug Screen. Data for the mlh1 strain (AID 171);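 also: 0% = growth of vehicle-treated control cultures of the same strain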; settings: S. cerevisiae mlh1 strain growth inhibition, active compounds read high
How it was run: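 Test agents were incubated with yeast bearing a defined DNA damage repair or cell cycle control alteration; values are growth inhibition normalised to vehicle-treated cultures.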

[14] = NCI Yeast Anticancer Drug Screen. Data for the sgs1 strain (AID 173);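 also: 0% = growth of vehicle-only control cultures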; settings: S. cerevisiae sgs1 mutant, active compounds read high
How it was run: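 Strain with an altered DNA repair or cell cycle pathway exposed to compound. Growth then measured. Value = inhibition versus vehicle control.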

[15] = NCI Yeast Anticancer Drug Screen. Data for the mlh1 rad18 strain (AID 175); settings: S. cerevisiae mlh1 rad18 strain growth inhibition, active compounds read high
How it was run: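 A repair-deficient yeast strain is exposed to test compound, and growth is scored relative to vehicle-treated controls.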

[16] = NCI Yeast Anticancer Drug Screen. Data for the rad18 strain (AID 177); settings: S. cerevisiae rad18 mutant growth inhibition, active compounds read high
How it was run: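 DNA-repair-defective yeast; compound treatment; growth inhibition scored against vehicle.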

[17] = at 5.0 µM (retest, dose inferred, filed as 0.5)
[18] = at 50.0 µM (retest, dose inferred, filed as 5.0)

Measured: growth inhibition

OCc1ccccc1Cc1ccccc1
inactive: [1]; at 1.2 µM -4% | [1]; at 3.7 µM 0% | [1]; at 11.0 µM -2% | [1]; at 33.0 µM -3% | [1]; at 100.0 µM -3% | [2]; at 1.2 µM 0% | [2]; at 3.7 µM -1% | [2]; at 11.0 µM 0% | [2]; at 33.0 µM -2% | [2]; at 100.0 µM -7% | [3]; at 1.2 µM 2% | [3]; at 3.7 µM 2% | [3]; at 11.0 µM 8% | [3]; at 33.0 µM 12% | [3]; at 100.0 µM 30% | [4]; at 1.2 µM -3% | [4]; at 3.7 µM -5% | [4]; at 11.0 µM -2% | [4]; at 33.0 µM 12% | [4]; at 100.0 µM -10% | [5]; at 1.2 µM -1% | [5]; at 3.7 µM 0% | [5]; [17] 7% | [5]; at 11.0 µM -1% | [5]; at 33.0 µM -3% | [5]; [18] 21% | [5]; at 100.0 µM -6% | [6]; at 1.2 µM -1% | [6]; at 3.7 µM 2% | [6]; [17] -2% | [6]; at 11.0 µM -4% | [6]; at 33.0 µM -6% | [6]; [18] -17% | [6]; at 50.0 µM 53.4% | [6]; at 100.0 µM -6% | [7]; at 1.2 µM -1% | [7]; at 3.7 µM -1% | [7]; at 11.0 µM 0% | [7]; at 33.0 µM -2% | [7]; at 100.0 µM -3% | [8]; [17] 0% | [8]; [18] 50% | [8]; at 50.0 µM 60.5% | [9]; at 1.2 µM -7% | [9]; at 3.7 µM 0% | [9]; at 11.0 µM -2% | [9]; at 33.0 µM -5% | [9]; at 100.0 µM -7% | [10]; [17] 5% | [10]; [18] -2% | [10]; at 50.0 µM 32.9% | [11]; at 1.2 µM 2% | [11]; at 3.7 µM -1% | [11]; [17] 12% | [11]; at 11.0 µM 5% | [11]; at 33.0 µM 1% | [11]; [18] 40% | [11]; at 50.0 µM 65.8% | [11]; at 100.0 µM -9% | [12]; at 1.2 µM 0% | [12]; at 3.7 µM 0% | [12]; at 11.0 µM 0% | [12]; at 33.0 µM -2% | [12]; at 100.0 µM -7% | [13]; at 1.2 µM -1% | [13]; at 3.7 µM -1% | [13]; at 11.0 µM 0% | [13]; at 33.0 µM -2% | [13]; at 100.0 µM -3% | [14]; at 1.2 µM 0% | [14]; at 3.7 µM 2% | [14]; at 11.0 µM 2% | [14]; at 33.0 µM 1% | [14]; at 100.0 µM -1% | [15]; [17] 3% | [15]; [18] 63% | [16]; at 1.2 µM -1% | [16]; at 3.7 µM 0% | [16]; at 11.0 µM -16% | [16]; at 33.0 µM -2% | [16]; at 100.0 µM -6%
active: [5]; at 50.0 µM 87.9% | [15]; at 50.0 µM 79.6%
